Test results: ChEMBL document CHEMBL3988442, “University of Dundee, Small-Polar-MMV Screening Library” (2021)
In all, about 48,000 compounds went through this assay and about 13,000 (27%) showed an effect of 50% or more. The list shows a part of the results.

What follows are compounds tested on Wolbachia pipientis (assay: Anti-Wolbachia Cell-Based Screen). Settings: 5 µM.
Assay type: functional
Parameters: scale not given: in the data most compounds retested in dose-response had high values
Cc1nc(Nc2ccccn2)cc(N2CCN(S(C)(=O)=O)CC2)n1 was tested, and the “Percent Effect” value was -12.78%.
For CC1(C(=O)Nc2ccc(F)c(-n3cccc3)c2)CCOCC1, the “Percent Effect” value was -9.431%.
For Cc1nc[nH]c1CN1CCOC(CCNC(=O)c2ccsc2)C1 (stereo unspecified), the “Percent Effect” value was 3.165%.
For CC(=O)N1CCc2nc(-c3ccccc3)nc(NC(C)C)c2CC1, the “Percent Effect” value was 96.01%.
COc1ncc(C(=O)N2CCCC3(C=Cc4ccccc4O3)CC2)cn1 (stereo unspecified) was tested, and the “Percent Effect” value was 1.868%.
With O=C(O)C(c1ccc2[nH]ccc2c1)N1CCOCC1 (stereo unspecified) the “Percent Effect” value was 14%.
With CCNC(=O)C(C)NC(=O)Nc1ccccc1Cl (stereo unspecified) the “Percent Effect” value was -14.58%.
O=C(Nc1nncs1)N(Cc1cccc(F)c1)C1CC1 was tested, and the “Percent Effect” value was -1.833%.
O=C(c1ccccc1)N1CCCN(C(=O)c2ncncc2Cl)CC1 was tested, and the “Percent Effect” value was 22.3%.
With CC(C)NC(=O)CSc1nc2c(cnn2CCO)c(=O)[nH]1 the “Percent Effect” value was 147.9%.
For Cc1ccc(C)c(OCc2cc(C(=O)N(C)Cc3cnn(C)c3)no2)c1, the “Percent Effect” value was -13.61%.
In the case of CN1CSC[C@H]1C(=O)N1CCC(Cc2ccccc2F)CC1, the “Percent Effect” value is reported as -34.6%.
For Cc1ccc(-c2nc(CN3CCOC(Cn4cccn4)C3)cs2)o1 (stereo unspecified), the “Percent Effect” value was -10.9%.
For O=C(O)c1cc(-c2cc[nH]n2)cc(S(=O)(=O)N2CCCCCC2)c1, the “Percent Effect” value was 5.373%.
For CNC(=O)NCC1CCC2(CCN(C(=O)c3cccnc3)CC2)CO1.O=C(O)C(F)(F)F (stereo unspecified), the “Percent Effect” value was 102.7%.
In the case of CC(NC(=O)Nc1cc(F)cc(F)c1)c1nc[nH]n1 (stereo unspecified), the “Percent Effect” value is reported as -15.42%.
In the case of Cc1cnn(CC2CN(CC(=O)N(C)c3nccs3)CCO2)c1 (stereo unspecified), the “Percent Effect” value is reported as 4.22%.
For COc1ccccc1-c1noc(CNc2ccc(F)cc2OCCO)n1, the “Percent Effect” value was 0.4936%.
With Cc1ccc(CNCc2c(C)nn(C)c2N(C)C)cn1 the “Percent Effect” value was -12.73%.
For COc1ccc2c(c1)CCCN(C(=O)NCC1CCCO1)C2 (stereo unspecified), the “Percent Effect” value was 114.2%.
In the case of CC(=O)N1CCN([C@@H]2CCC[C@@H](NC(=O)c3cccnc3)[C@H]2O)CC1, the “Percent Effect” value is reported as 122.9%.
With O=c1[nH]c2ccccc2c(=O)n1Cc1nnnn1C1CC1 the “Percent Effect” value was -11.16%.
For COc1ccc(CNCc2ccc(N3CCCCC3)nc2)cc1OC, the “Percent Effect” value was 5.038%.
With N#Cc1cn(C2CC2)c(=O)n(Cc2ncc(-c3cccs3)o2)c1=O the “Percent Effect” value was 18.42%.
CCN(Cc1cnn(CC)c1)C(=O)CN1C(=O)CCc2ccccc21 was tested, and the “Percent Effect” value was -11.46%.
For CC(NC(=O)CCCc1nc(C(C)(C)C)no1)c1nnc2n1CCC2 (stereo unspecified), the “Percent Effect” value was 7.07%.
